The test addresses NADPH oxidase 5 (Homo sapiens) (UniProt Q96PH1). The test is described as follows: NOX5-dependent H2O2 signal modulators, primary screen, NOX inhibitor project, cell-based, HEK293-NOX5, Amplex Red fluorescence (AID 1161). The following applies: HEK293-NOX5, ionomycin, 45 min, higher = more signal.
Sequence of NADPH oxidase 5 (Homo sapiens) (Q96PH1 whole entry, looked up): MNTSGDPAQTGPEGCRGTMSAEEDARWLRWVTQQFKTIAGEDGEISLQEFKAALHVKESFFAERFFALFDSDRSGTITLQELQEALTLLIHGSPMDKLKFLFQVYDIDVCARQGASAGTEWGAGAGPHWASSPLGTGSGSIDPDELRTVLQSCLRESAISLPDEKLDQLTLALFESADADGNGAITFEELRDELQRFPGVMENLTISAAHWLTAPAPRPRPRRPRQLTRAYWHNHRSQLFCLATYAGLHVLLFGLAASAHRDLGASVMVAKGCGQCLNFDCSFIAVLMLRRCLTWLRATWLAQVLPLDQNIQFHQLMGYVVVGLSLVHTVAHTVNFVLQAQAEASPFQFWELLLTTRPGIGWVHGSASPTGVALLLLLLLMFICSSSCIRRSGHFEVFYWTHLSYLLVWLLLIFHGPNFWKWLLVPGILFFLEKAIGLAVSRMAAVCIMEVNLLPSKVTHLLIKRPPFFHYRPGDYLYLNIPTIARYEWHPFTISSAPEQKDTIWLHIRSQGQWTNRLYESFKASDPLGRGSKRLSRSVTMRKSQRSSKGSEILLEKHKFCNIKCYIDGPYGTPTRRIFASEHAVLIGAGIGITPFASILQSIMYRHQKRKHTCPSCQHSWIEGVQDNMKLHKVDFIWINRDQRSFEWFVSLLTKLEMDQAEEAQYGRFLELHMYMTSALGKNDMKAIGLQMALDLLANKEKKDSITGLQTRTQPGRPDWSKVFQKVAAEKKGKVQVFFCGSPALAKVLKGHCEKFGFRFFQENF
For the molecule `CC(C)Cc1ccc(CN2CC[C@@H](NC(=O)Nc3ccccc3)C2)cc1`, the z-score is -1.88.

Turning to `CC(C)C[C@@H]1NC(=O)[C@@H]2C[C@H](C(=O)NCCCCN(C)C)[C@H](c3cccc(OCCO)c3)N2C1=O`, the z-score is 0.903. Then `CC1CC/C=C\[C@H]2OC34C=CCN(C(C)C)C(=O)[C@H]3N(CCCCCCO)C(=O)[C@@H]4C2C(=O)O1` (stereo not given in full), with 2.1.

For the molecule `COc1ccc(CCNC(=O)[C@@]2(Sc3ccc(C)cc3)CC(=O)N(C3Cc4ccccc4C3)[C@@H]2c2ccc(CO)cc2)cc1`, the z-score is -4.9. For `COc1ccc(-c2nc(-c3ccccc3)c3c(c2C)CO[Si]3(C(C)C)C(C)C)cn1` the value was -1.54; for `CCCC[C@@H]1C[C@H]1[C@@H](NC(=O)c1cccs1)c1ccc(C(F)(F)F)cc1`, -0.948; for `CN1C(=O)C2C=CC(C(O)c3ccc(F)cc3)N(Nc3ccccc3)C2C1=O` (stereo not given), -3.17. For `OCC1CC(c2ccccc2)=NO1` (stereo not given) the value was 0.273; for `COC1OC[C@]2(C)[C@H]3C4=C(CN2C(=O)OC(C)(C)C)[C@H](C)C(CO)C(CO)C4CC[C@@H]13` (stereo not given in full), -2.12.

Turning to `NCCCCCCNC(=O)[C@@H]1C[C@@H]2C(=O)N[C@@H](CCCCN)C(=O)N2[C@@H]1c1cccc(OCCO)c1`, the z-score is 1.01. For `CCOC(=O)C1=C[C@@H](c2ccccc2)N(S(=O)(=O)c2ccc(C)cc2)[C@H]1c1ccccc1Cl` the value was 0.405. Then `CCOc1cc(C(O)C2C=CC3C(=O)N(c4ccccc4)C(=O)C3N2Nc2ccc(C#N)cc2)ccc1O` (stereo not given), with -4.31; and `CCCCCCCCCCC(O)C1C=CC2C(=O)N(C)C(=O)C2N1NC(=O)OC(C)(C)C` (stereo not given), with -3.78; and `NCCCCCNC(=O)[C@@H]1C[C@@H]2C(=O)NCC(=O)N2[C@@H]1c1cccc(OCCO)c1`, with 2.89. For `[N-]=[N+]=NCc1ccccc1[C@H]1OC(c2ccc(OCCCO)cc2)=N[C@@]1(CCS(=O)(=O)c1ccccc1)C(=O)N1CCCCC1` the value was 1.63; for `CCOC(=O)C[C@H]1[C@H](OC(=O)c2ccccc2-c2ccccc2)[C@@H](NC(=O)c2ccc(-c3ccccc3)cc2)c2cc(OCCCO)ccc2N1C(=O)c1ccc2ccccc2n1`, 1.24; for `CCCCCCc1nc(C2CC2)cc2c1[Si](C(C)C)(C(C)C)OC2`, -4.98. In turn, `O=C1C[C@@](C(=O)NCCN2CCOCC2)(c2ccc([N+](=O)[O-])cc2)[C@@H](c2ccc(CO)cc2I)N1C1CCCCC1` gave a z-score of -1.5. For `COC(=O)[C@@]1(Cc2ccc(OC)cc2)[C@H]2c3cc(C(=O)N4CCCC4)n(Cc4c(-c5ccccc5)noc4C)c3C[C@H]2CN1C(=O)c1ccccc1` the value was 2.59; for `CC(C)(C)N1CC=CC23O[C@@H]4C=CCCOC(=O)C4[C@H]2C(=O)N(CCO)[C@@H]3C1=O` (stereo not given in full), 1.23; for `O=C1O[C@@H](c2ccccc2)[C@@H](c2ccccc2)N2[C@@H](c3ccccc3OCCO)[C@]3(C(=O)Nc4ccc(C#CCCO)cc43)[C@@H](C(=O)N3CCCCCCC3)[C@H]12`, 1.69. `CO[C@]12C=C(Br)[C@@H](C[C@@H]1c1cccc(C)c1)[C@@]1(CO1)C2=O`: the z-score is -0.588. The molecule `O=C1C2C=CC(C(O)c3ccccc3)N(Nc3ccccc3F)C2C(=O)N1c1ccccc1` (stereo not given) returned a z-score of -2.26. Take `CC[C@H]1C2=C3C(CC[C@H]4C(OCc5ccc(F)cc5C(F)(F)F)OC[C@](C)([C@@H]34)N(C(=O)OC(C)(C)C)C2)C(COC)C1COC` (stereo not given in full): the z-score was -1.54. Turning to `Cc1ccc(S[C@]2(C(=O)O)CC(=O)N(C3Cc4ccccc4C3)[C@@H]2c2ccc(CO)cc2)cc1`, the z-score was determined as 1.58. For `COc1ccc(NC(=O)O[C@H]2[C@H](OC(=O)Nc3ccccc3)[C@@H](OC(=O)Nc3ccccc3)[C@@H](OC)O[C@@H]2CO)cc1` the value was -2.43. The molecule `CCCC[C@@H]1C[C@H]1[C@@H](NC(=O)Cc1ccccc1)c1ccc(-c2ccccc2)cc1` came in with a z-score of 1.09.

In the case of `N#Cc1ccc(NN2C(C(O)c3ccc(F)cc3)C=CC3C(=O)N(c4ccccc4)C(=O)C32)cc1` (stereo not given), the z-score was -2.9.

`[N-]=[N+]=NCc1ccccc1C[C@]1(C(N)=O)N=C(c2ccc(OCCCO)cc2)O[C@H]1c1ccccc1` registered a z-score of -1.95.

Regarding `COCCCNC(=O)[C@@]1(Cc2ccccc2N=[N+]=[N-])N=C(c2ccc(OCCCO)cc2)O[C@H]1c1ccccc1`, the z-score was -1.63.

Consider `CN(C)CCCNC(=O)[C@@H]1c2ccccc2C(=O)N(Cc2ccccc2Cl)[C@H]1c1ccc(CO)cc1`, for which the z-score was -0.0877. Then `C=C(/C(=C/C[C@H](OC(=O)c1ccncc1)c1ccc(CO)o1)c1cc(C(=O)OC)ccc1OC)C(C)C`, with -0.6.

Take `C=CCC(OC(C)=O)[C@@H]1[C@@H](N(Cc2ccc(-c3cccc(C(F)(F)F)c3)o2)C(=O)c2ccc(-c3ccccc3)cc2)c2cc(OCCCO)ccc2N1C(=O)c1ccc2ccccc2n1` (stereo not given in full): the z-score was -0.764. For `CCCCN1CC=CC23O[C@@H]4/C=C\CCC(C)OC(=O)C4[C@H]2C(=O)N(C(CO)C(C)C)[C@@H]3C1=O` (stereo not given in full) the value was 2.14; for `[N-]=[N+]=Nc1ccccc1[C@H]1OC(c2ccc(OCCCO)cc2)=N[C@@]1(Cc1ccccc1)C(=O)N1CCCCC1`, 1.62.

The values above are taken from PubChem BioAssay.
